Source: PubChem BioAssay (National Center for Advancing Translational Sciences (NCATS))
TCR act: activates T cell receptor signaling | Potency, µM (doses to about 9.22 µM), inactives show at the highest dose activation of IL-2 secretion, most hits filed as activators | primary human leukocytes, anti-CD3, IL-2 HTRF, 48 h | 330,000 tested, under 10 active | AID 504894; further: % of control where 0% means no effect
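Activity was scored as IL-2 release from primary human leukocytes given only a TCR signal (a-CD3 beads) plus compound for 48 hr. Detection used a two-antibody HTRF format read at 665nm.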
ClpP mod: qHTS Assay for Activators of ClpP. purified B. subtilis ClpP, FRET peptide cleavage, 20 min. AID 651965, 2013. Potency, µM (highest dose often 57.5 µM), without a hit: at the highest dose activity change, negative = active. ATP-dependent Clp protease proteolytic subunit (Bacillus subtilis (strain 168)), P80244. actives 1.9% (n = 340,000); active means well fitted falling curve with a large enough effect; inconclusive means small, poorly fitted or top-dose-only effect; inactive means no such curve, though single readings can be large or run the other way; further: potency means the concentration at half of the fitted maximal effect; the source files actives as falling curves though it sought activators and does not explain the sign; nearly all actives have a fitted effect of over 65% in size
Target sequence (P80244 whole entry, looked up): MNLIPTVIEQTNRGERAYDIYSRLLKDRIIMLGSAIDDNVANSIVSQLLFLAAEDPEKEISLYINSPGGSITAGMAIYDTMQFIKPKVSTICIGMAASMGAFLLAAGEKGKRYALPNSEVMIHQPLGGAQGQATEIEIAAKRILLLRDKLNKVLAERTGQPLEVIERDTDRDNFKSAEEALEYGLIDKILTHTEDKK
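ClpP 10 microg/mL final, pH 8 Tris/KCl buffer with BSA, glycerol, Tween-20; compound pinned in; FRET-FV substrate; RT 20 min; Ex320/Em430; ΔFRET vs ADEP 5.8 microM, DMSO, no enzyme.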
MBNL1-CUG inh: blocks human MBNL1 binding to CUG repeat RNA | Q9NR56 | TR-FRET MBNL1-His/biotin-(CUG)12 binding, 665/545 ratio | Potency, µM (top dose mostly 57.5 µM), for inactives: at the highest dose activity change, negative = inhibition, usual class: inhibitors | actives 0.036% (n = 280,000) | AID 2675; active means well fitted inhibition curve with a large enough effect in the signal ratio, with a control signal flat, not every such curve was filed as active; inconclusive means small, poorly fitted or top-dose-only effect, or effect the other way, or a change in a side signal; inactive means no such curve, though single readings can be large or run the other way; the % refers to the signal ratio; further: potency means the concentration at half of the fitted maximal effect; on the % scale 0 is the no-effect control and ±100 the full control effect
Target sequence (Q9NR56 whole entry, looked up): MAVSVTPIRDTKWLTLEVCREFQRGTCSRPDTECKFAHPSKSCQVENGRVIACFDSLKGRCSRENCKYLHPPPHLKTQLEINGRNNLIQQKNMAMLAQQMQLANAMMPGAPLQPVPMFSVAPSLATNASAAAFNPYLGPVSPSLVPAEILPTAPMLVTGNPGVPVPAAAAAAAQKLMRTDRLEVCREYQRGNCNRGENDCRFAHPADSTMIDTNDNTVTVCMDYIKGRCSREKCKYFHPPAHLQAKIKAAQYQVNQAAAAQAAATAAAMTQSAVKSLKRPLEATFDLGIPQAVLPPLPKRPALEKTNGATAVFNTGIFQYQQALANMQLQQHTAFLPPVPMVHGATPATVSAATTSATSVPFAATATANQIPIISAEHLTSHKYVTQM
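Compounds (final 92 nM to 58 uM) are added to His-tagged MBNL1 and biotin-(CUG)12, then terbium anti-His antibody and streptavidin-XL665 (5 nM final). After 60 min at room temperature, the 665/545 nm ratio is read.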
AT treatment: potential ataxia-telangiectasia treatments restoring KAP-1 phosphorylation | F2112 A-T fibroblasts, KAP-1 phosphorylation AlphaLISA; neocarzinostatin DNA damage 30 min before lysis | actives 0.19% (n = 320,000) | Potency, µM (titrated, usually from 57.5 µM), for the others: at the highest dose activation, usual class: activators; further: potency means the concentration at half of the fitted maximal effect; % of control where 0% means no effect; nearly all actives have a fitted effect of over 45% in size
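ATM-like activity read as KAP-1 phosphorylation via AlphaLISA donor/acceptor antibody pairs after lysis and 6 hr at 25C. Cells were ATM-null patient fibroblasts (F2112, hTERT), dosed 60 min, then exposed to the DSB inducer NCS for 30 min.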
Mito fusion act: blocks mitochondrial division or promotes mitochondrial fusion | S. cerevisiae fusion-defective mutant growth rescue, CellTiterGlo 48 h | Potency, µM (series often up to 46.1 µM), for inactives: at the highest dose growth rescue (activation), hits mostly activators | actives 0.23% (n = 320,000) | AID 485298; further: potency means the concentration at half of the fitted maximal effect; % of control where 0% means no effect; nearly all actives have a fitted effect of over 45% in size
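S. cerevisiae fusion-defective temperature-sensitive mutants (e.g. fzo1-1, mgm1-5) grown 48 h at 37C in YPEG (ethanol/glycerol non-fermentable) medium with 23 nl compound per well; growth rescue read as CellTiterGlo luminescence.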
GRP78 ERSR act: ER stress response induction in glioma; Potency, µM, for inactives: at the top dose activation, actives largely listed as activators; actives 0.02% (n = 420,000); U87-MG GRP78 promoter luciferase reporter, 16 h; further: potency means the concentration at half of the fitted maximal effect; series mostly up to about 76 µM; % of control where 0% means no effect; nearly all actives have a fitted effect of over 35% in size
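Stably transfected U87-MG glioma cells carrying a GRP78-based luciferase sensor; 16 h compound incubation. Luminescence end-point read 10 min after Bright-Glo addition at room temperature.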
Starred values were filed as active, the others as inactive; ? = inconclusive; . = not tested or not shown; ! = not confirmed by another sample; [ ] = remark or other dose. Shown are actives, neighbours in structure and some others; about 1.8% of the full set was active somewhere. Unless noted, the call rests on the fitted dose curve; in most records, active means well fitted curve in the direction sought with a large enough effect; inconclusive means small, poorly fitted or top-dose-only effect, or another doubt; inactive means no such curve, though single readings can be large; an effect the other way counts as inactive or inconclusive.

SMILES | TCR act | ClpP mod | MBNL1-CUG inh | AT treatment | Mito fusion act | GRP78 ERSR act
COc1ccc2nc(C)cc(Sc3nc4ccccc4s3)c2c1 | -3.0% | 1.4% | 23.9% | 22.4µM* | -24.7% | -5.4%
Cc1cccc(C(=O)Nc2cccc(OCc3cc(=O)n4cc(C)sc4n3)c2)c1 | . | 1.0% | . | . | . | -0.4%
CC1=C(C)C(=O)C(C(CCCCCC(=O)O)c2ccccc2)=C(C)C1=O (configuration not stated) | . | . | . | . | . | -0.9%
Cc1cnc(C)c(-c2cccc3c2OC(CNC(=O)/C=C/c2ccc(F)c(F)c2)C3)n1 (configuration not stated) | . | . | . | . | . | -4.7%
Cc1ccc2nc(-c3ccc(SCC(=O)Nc4nc(C)cs4)nc3)[nH]c2c1 | 0.3%[46.1 µM] | 7.94µM* | 9.9% | 3.8% | -2.7% | 4.7%
COc1cc(OC)c(OC)cc1CN1CCCC(n2cc(C(=O)N3CCCCC3)nn2)C1 (configuration not stated) | . | . | . | . | . | -3.7%
OC1CCN(Cc2ccc3c(c2)CN(C/C=C/c2ccco2)CCO3)CC1 | . | . | . | . | . | -6.9%
O=C(c1nc2ccccn2c1CN1CCCC(O)C1)N1CCN(C2CCCCC2)CC1 (configuration not stated) | 9.5% | -18.6% | -5.8% | 0.1% | -2.1% | 5.6%
CC1(C)Cc2c(c(N3CCOCC3)nc3sc(C(N)=O)c(N)c23)CO1 | -0.4% | -0.8% | 20.0% | 22.4µM* | -0.4% | -1.6%
FC(F)(F)COc1ccc(-c2nnc(SCc3ccccc3)o2)cn1 | -0.5% | 17.8µM* | . | 0.3% | -1.4% | -3.0%
O=C(Nc1ccc(NC(=O)c2cc3ccccc3o2)cc1)c1ccco1 | 2.3% | . | 3.1% | 0.6% | 4.3% | 1.1%
Cc1cccc(NS(=O)(=O)c2ccc(C3CCCCC3)cc2)n1 | 7.6% | 22.4µM* | -0.9% | -3.8% | 11.3% | -1.9%
COc1ccc(-c2nc(CCNC(=O)Cc3ccc(F)cc3)cs2)cc1 | . | 22.4µM* | . | . | . | -0.1%
CCS(=O)(=O)NCCc1cc2cc(C)c(C)cc2[nH]c1=O | 12.8% | -6.5% | -12.2% | -3.5% | -3.8% | -0.8%
COc1cc(-c2nnc(-c3ccc(S(=O)(=O)c4ccccc4)cc3)o2)cc(OC)c1OC | -1.5% | ? | 6.1% | 17.6% | 5.7% | -4.7%
COC(=O)C(NC(C)=O)(Nc1cc(C)ccn1)C(F)(F)F (configuration not stated) | -0.2% | . | . | 0.9% | -4.2% | -2.4%
CCC12CN(C(=O)c3ccc([N+](=O)[O-])cc3)CC(CC)(CN(C(=O)c3ccc([N+](=O)[O-])cc3)C1)C2=O | -3.8% | 1.6% | ? | 7.08µM* | -4.0% | -2.1%
COc1cc(OC)c(-c2nnc(-c3ccc(OC)c(OC)c3OC)o2)cc1OC | 4.9% | 28.2µM* | 4.5% | 4.2% | 10.6% | -0.7%
CC(C(O)c1ccc(O)cc1)N1CCC(Cc2ccccc2)CC1 (configuration not stated) | -9.1% | -1.6% | -0.3% | -7.6% | 16.4µM*! | -5.6%
Cn1cnc([N+](=O)[O-])c1Sc1nc(N)nc2c1ncn2Cc1ccccc1 | 2.9% | 31.6µM* | . | . | . | 11.1%
CSc1ccc(/C=N/N2CCN(Cc3ccc(C)cc3C)CC2)cc1 | 2.2% | -0.7% | -4.8% | 0.9% | 3.9% | -2.6%
Cn1c(C(=O)NCc2ccccc2)cc2oc3ccccc3c21 | -0.3% | 25.1µM* | 3.4% | -1.6% | 3.7% | 1.5%
Clc1ccc(-c2nc(N3CCCCC3)nc3ccccc23)cc1 | 2.9%[46.1 µM] | -6.2% | 5.8% | ? | 35.5µM* | 0.9%
c1ccc2c(c1)Oc1cccc3cccc-2c13 | 1.7% | 3.7% | 7.6% | 10µM* | 10.0% | 0.1%
Cc1cccc(NC(=O)c2cc(-c3ccc(C)s3)nc3ccccc23)n1 | -1.7%[46.1 µM] | 15.8µM* | 36.2% | 6.0% | 26.2% | 4.4%
SMILES | TCR act | ClpP mod | MBNL1-CUG inh | AT treatment | Mito fusion act | GRP78 ERSR act
CCOC(=O)C1=C(C)NC(C)=C(C(=O)OCC)C1c1c(F)c(F)c(F)c(F)c1F | . | . | . | . | 2.31µM* | -13.0%
O=C(NCc1nnc2n1CCN(Cc1cc3c(cc1Cl)OCO3)CC2)C1CCOC1 (configuration not stated) | . | . | . | . | . | -4.5%
O=C(NCc1ccccc1)c1ccc(CSc2nc3cccnc3n2Cc2ccccc2F)cc1 | . | ? | . | . | . | -1.4%
Cc1ccc(N2CCN(C(=O)c3cnc(N4CCCCC4)c4ccccc34)CC2)c(C)c1 | . | 35.5µM* | . | . | . | -3.2%
COCc1c(C(=O)NC2CCCC2)cnn1-c1nccc(-c2cc(C)sc2C)n1 | . | . | . | . | . | 4.9%
CC1=CC(c2ccccc2)n2nc(N3C(=O)CCC3=O)nc2N1 (configuration not stated) | -0.9%[46.1 µM] | 28.2µM* | 4.5% | . | -2.3% | -2.4%
COc1ccc(Nc2cc(C)nc3ccc(OC)cc23)cc1 | -0.3% | . | ? | -0.8% | -2.0% | -4.5%
CC(=O)c1cccc(NC(=O)c2noc3c2CSc2ccccc2-3)c1 | . | -3.7% | . | . | . | 3.5%
O=C(OCC(COC(=O)c1cccnc1)(COC(=O)c1cccnc1)COC(=O)c1cccnc1)c1cccnc1 | . | . | . | . | . | -2.0%
CCN1CC=C2C(C#N)=C(N)C(C#N)(C#N)C(c3cc(Cl)ccc3Cl)C2C1 (configuration not stated) | -10.8% | 22.4µM* | ? | -1.3% | -3.3% | -4.6%
COC(=O)c1cccnc1-n1c(=O)c2cccnc2n(CC(=O)Nc2ccccc2F)c1=O | . | -3.8% | . | . | . | -3.8%
COc1ccc2nc(C)cc(SCC(=O)NNC(=O)COc3ccccc3)c2c1 | 5.4% | -6.4% | 7.1% | -4.2% | 2.1% | -4.3%
CCOC(=O)c1cc2c(=O)n3ccccc3nc2n(CCCOC)c1=NC(C)=O | -6.8% | 35.5µM* | ? | 9.3% | 2.0% | -3.9%
CC(C)(C)C1CCc2c(sc(NC(=O)CCC(=O)O)c2C(=O)Nc2ccccc2C(F)(F)F)C1 (configuration not stated) | . | -4.4% | . | . | . | ?
Nc1c(S(=O)(=O)c2ccccc2)c2nc3ccccc3nc2n1/N=C/c1ccco1 | -1.4% | 11.2µM* | 79.6% | 0.0% | 6.4% | -4.6%
Cc1cccc(OCC(=O)Nc2ccc3c(C)cc(=O)oc3c2)c1 | 1.9%[46.1 µM] | 12.6µM* | . | -2.5% | -1.1% | 0.7%
Cc1c(C(=O)N2CCCCC2)sc2ncnc(NCCN(C)C)c12 | . | . | . | . | . | -4.5%
